Hit rate of the full screen: of about 39,000 compounds, about 1,500 (3.8%) were called active. This excerpt belongs to a sample that is enriched for actives.
The compounds below were run on HSkMC (human skeletal muscle cells) (assay: cytotoxicity call (relative viability < 0.9)). Settings: 10 µM.

**Q.** With CC(=O)NC[C@H]1CN(c2ccc(N3CCN(C(=O)CO)CC3)c(F)c2)C(=O)O1 as the compound, how does the cytotoxicity call read?
**A.** inactive

**Q.** O=C(C[C@@H]1CC[C@H]2[C@@H](COC[C@H](O)CN2S(=O)(=O)c2ccc(F)cc2)O1)N[C@H]1CCN(Cc2ccccc2)C1 was tested. Which cytotoxicity call did it give?
**A.** inactive

**Q.** With O=C1CN(S(=O)(=O)Cc2ccccc2)C[C@@H]2[C@H](c3ccc(C#Cc4cccc(F)c4)cc3)[C@H](CO)N12 as the compound, how does the cytotoxicity call read?
**A.** inactive

**Q.** With C[C@@H]1CCCCO[C@H](CN(C)Cc2ccc(Cl)c(Cl)c2)[C@@H](C)CN([C@@H](C)CO)C(=O)c2cc(NS(=O)(=O)c3ccccc3)ccc2O1 as the compound, how does the cytotoxicity call read?
**A.** active

**Q.** C[C@H]1CN([C@@H](C)CO)C(=O)c2cc(NS(C)(=O)=O)ccc2O[C@@H]1CN(C)S(=O)(=O)c1ccc(Cl)cc1 was tested. Which cytotoxicity call did it give?
**A.** inactive

**Q.** C[C@@H]1CCCCO[C@@H](CN(C)Cc2ccc(C(F)(F)F)cc2)[C@@H](C)CN([C@H](C)CO)C(=O)c2cc(NS(=O)(=O)c3ccc(Cl)cc3)ccc2O1 was tested. Which cytotoxicity call did it give?
**A.** inactive

**Q.** For Cc1ccc(S(=O)(=O)N(C)C[C@@H]2Oc3c(NC(=O)Nc4ccc(C(F)(F)F)cc4)cccc3C(=O)N([C@@H](C)CO)C[C@H]2C)cc1, which cytotoxicity call is on record?
**A.** inactive

**Q.** Which cytotoxicity call does the source give for Cc1ccc(S(=O)(=O)N(C)C[C@@H]2Oc3ncc(C#CC4(O)CCCC4)cc3C(=O)N([C@@H](C)CO)C[C@@H]2C)cc1 here?
**A.** inactive

**Q.** How did the cytotoxicity call turn out when Cc1ccc(S(=O)(=O)Nc2cccc3c2O[C@H](CN(C)CC2CC2)[C@H](C)CN([C@@H](C)CO)C3=O)cc1 was run?
**A.** inactive

**Q.** With COc1ccc(N(C(=O)CCl)[C@@H](C(=O)NCCc2ccccc2)c2ccc(Cl)s2)cc1Cl as the compound, how does the cytotoxicity call read?
**A.** active

**Q.** Which cytotoxicity call does the source give for C[C@H]1CCCCO[C@H](CN(C)C(=O)Nc2ccc(F)cc2)[C@@H](C)CN([C@@H](C)CO)C(=O)c2cc(NS(=O)(=O)c3ccc(F)cc3)ccc2O1 here?
**A.** inactive

**Q.** Which cytotoxicity call does the source give for CCC(C)C1OC2(C=CC1C)CC1CC(CC=C(C)C(OC3CC(OC)C(OC4CC(OC)C(NC(C)=O)C(C)O4)C(C)O3)C(C)C=CC=C3COC4C(O)C(C)=CC(C(=O)O1)C34O)O2 (stereo not drawn) here?
**A.** inactive

**Q.** Which cytotoxicity call does the source give for COc1ccc2c3c([nH]c2c1)[C@H](CO)N(C[C@]13CCN(CC1)C(=O)c1ccncc1)C(=O)c1ccncc1 here?
**A.** inactive

**Q.** Which cytotoxicity call does the source give for C[C@H](CO)N1C[C@H](C)[C@H](CN(C)C(=O)Nc2ccc(F)cc2)Oc2ccc(NS(=O)(=O)c3cn(C)cn3)cc2CC1=O here?
**A.** inactive

**Q.** With CNC[C@H]1OCCCC[C@@H](C)Oc2ccc(NC(=O)c3ccncc3)cc2C(=O)N([C@@H](C)CO)C[C@H]1C as the compound, how does the cytotoxicity call read?
**A.** inactive

**Q.** Which cytotoxicity call does the source give for C[C@@H]1CN([C@H](C)CO)C(=O)c2cc(NC(=O)C3CCCCC3)ccc2O[C@@H](C)CCCCO[C@@H]1CN(C)C(=O)Nc1cccc2ccccc12 here?
**A.** active

**Q.** How did the cytotoxicity call turn out when OC[C@H]1O[C@@H](S[C@@H]2O[C@H](CO)[C@H](O)[C@H](n3cc(-c4cccc(F)c4)nn3)[C@H]2O)[C@H](O)[C@@H](n2cc(-c3cccc(F)c3)nn2)[C@H]1O was run?
**A.** inactive

**Q.** With CC[N+](C)(CC)Cc1ccccc1 as the compound, how does the cytotoxicity call read?
**A.** inactive

**Q.** How did the cytotoxicity call turn out when C[C@H](CO)N1C[C@H](C)[C@H](CN(C)C(=O)Nc2ccc3c(c2)OCO3)OCc2cn(nn2)CCCC1=O was run?
**A.** inactive

**Q.** How did the cytotoxicity call turn out when CC(C)CC#Cc1ccc2c(c1)O[C@@H](CN(C)C(=O)c1cnccn1)[C@@H](C)CN([C@@H](C)CO)S2(=O)=O was run?
**A.** inactive

**Q.** With COc1ccc(S(=O)(=O)Nc2ccc3c(c2)C(=O)N([C@@H](C)CO)C[C@H](C)[C@@H](CN(C)C(=O)Nc2ccc(C(F)(F)F)cc2)OCCCC[C@@H](C)O3)cc1 as the compound, how does the cytotoxicity call read?
**A.** inactive

**Q.** Cc1noc(C)c1S(=O)(=O)Nc1ccc2c(c1)CC(=O)N([C@@H](C)CO)C[C@@H](C)[C@H](CN(C)S(=O)(=O)c1ccccc1)O2 was tested. Which cytotoxicity call did it give?
**A.** inactive

**Q.** How did the cytotoxicity call turn out when C[C@@H]1CCCCO[C@@H](CN(C)Cc2ccc3c(c2)OCO3)[C@@H](C)CN([C@@H](C)CO)C(=O)c2cc(NC(=O)Cc3ccccc3)ccc2O1 was run?
**A.** inactive

**Q.** With C[C@H](CO)N1C[C@H](C)[C@H](CN(C)C(=O)Nc2cccc3ccccc23)Oc2ncc(C#Cc3ccc(F)cc3)cc2C1=O as the compound, how does the cytotoxicity call read?
**A.** inactive

**Q.** How did the cytotoxicity call turn out when C[C@@H]1CN([C@H](C)CO)C(=O)c2cc(NC(=O)C3CCCCC3)ccc2O[C@@H](C)CCCCO[C@H]1CN(C)S(=O)(=O)c1cccs1 was run?
**A.** inactive

**Q.** With C[C@H](CO)N1C[C@H](C)[C@@H](CN(C)C(=O)Cc2ccncc2)Oc2cc(C#CC3CCCCC3)ccc2S1(=O)=O as the compound, how does the cytotoxicity call read?
**A.** inactive

**Q.** How did the cytotoxicity call turn out when NC(=O)CNC(=O)c1cccc(Cl)c1 was run?
**A.** inactive

**Q.** Which cytotoxicity call does the source give for C[C@@H]1CN([C@H](C)CO)C(=O)c2cc(NC(=O)Nc3cccc4ccccc34)ccc2O[C@H]1CN(C)Cc1ccc(C(F)(F)F)cc1 here?
**A.** inactive

**Q.** With C[C@H](CO)N1C[C@H](C)[C@@H](CN(C)C(=O)c2cnccn2)Oc2ncc(C#CCC3CCCC3)cc2C1=O as the compound, how does the cytotoxicity call read?
**A.** inactive

**Q.** Which cytotoxicity call does the source give for Cc1ccc(S(=O)(=O)N(C)C[C@@H]2Oc3ccc(NS(=O)(=O)c4cccs4)cc3CC(=O)N([C@@H](C)CO)C[C@@H]2C)cc1 here?
**A.** inactive

**Q.** With CCN(CC)CCOc1ccc(Nc2ncc3cc(-c4c(Cl)cccc4Cl)c(=O)n(C)c3n2)cc1 as the compound, how does the cytotoxicity call read?
**A.** active

**Q.** With COc1ccc(S(=O)(=O)Nc2ccc3c(c2)C(=O)N([C@H](C)CO)C[C@H](C)[C@@H](CN(C)C(=O)NC(C)C)O3)cc1 as the compound, how does the cytotoxicity call read?
**A.** inactive

**Q.** For C[C@H]1CCCCO[C@H](CN(C)C(=O)Nc2ccc(C(F)(F)F)cc2)[C@@H](C)CN([C@@H](C)CO)C(=O)c2cc(NS(C)(=O)=O)ccc2O1, which cytotoxicity call is on record?
**A.** inactive

**Q.** With Nc1nc(Cl)nc2c1ncn2[C@@H]1O[C@H](CO)[C@@H](O)[C@H]1O as the compound, how does the cytotoxicity call read?
**A.** inactive

**Q.** For C[C@@H]1CN([C@@H](C)CO)C(=O)Cc2cc(NC(=O)C3CCCCC3)ccc2O[C@H]1CN(C)Cc1ccc(C(=O)Nc2ccccc2N)cc1, which cytotoxicity call is on record?
**A.** inactive

**Q.** With C[C@H]1CN([C@@H](C)CO)C(=O)Cc2cc(NC(=O)Cc3ccccc3)ccc2O[C@H]1CN(C)Cc1ccc(C(F)(F)F)cc1 as the compound, how does the cytotoxicity call read?
**A.** inactive

**Q.** Which cytotoxicity call does the source give for C[C@H]1CN([C@@H](C)CO)C(=O)Cc2cc(NC(=O)Cc3ccccc3)ccc2O[C@@H]1CN(C)S(=O)(=O)c1ccc(F)cc1 here?
**A.** inactive

**Q.** How did the cytotoxicity call turn out when O=[N+]([O-])c1cc(N(CCO)CCO)ccc1NCCO was run?
**A.** inactive

**Q.** For C[C@H]1CCCCO[C@H](CN(C)Cc2ccc(Cl)c(Cl)c2)[C@@H](C)CN([C@@H](C)CO)C(=O)c2cc(NC(=O)c3ccccc3)ccc2O1, which cytotoxicity call is on record?
**A.** active

**Q.** For Cc1noc(C)c1S(=O)(=O)Nc1ccc2c(c1)C(=O)N([C@H](C)CO)C[C@H](C)[C@@H](CN(C)C(=O)Nc1cccc3ccccc13)OCCCC[C@H](C)O2, which cytotoxicity call is on record?
**A.** active

**Q.** How did the cytotoxicity call turn out when C[C@@H]1CCCCO[C@@H](CN(C)S(=O)(=O)c2cccs2)[C@@H](C)CN([C@@H](C)CO)C(=O)c2cc(NC(=O)Nc3cccc4ccccc34)ccc2O1 was run?
**A.** inactive

**Q.** Which cytotoxicity call does the source give for C[C@@H]1CN([C@H](C)CO)C(=O)Cc2cc(NC(=O)Nc3ccc4c(c3)OCO4)ccc2O[C@@H]1CN(C)Cc1ccc(Cl)c(Cl)c1 here?
**A.** active

**Q.** With C=CC[C@H](CC(=O)N(CCO)Cc1ccccc1)C(=O)NC[C@@H](OC(=O)[C@@H](CC=C)Cc1ccc(F)cc1)c1ccccc1 as the compound, how does the cytotoxicity call read?
**A.** inactive

**Q.** How did the cytotoxicity call turn out when C[C@H](CO)N1C[C@H](C)[C@@H](CN(C)Cc2ccc(Cl)c(Cl)c2)OCCCC[C@H](C)Oc2ccc(NC(=O)Nc3ccc(C(F)(F)F)cc3)cc2C1=O was run?
**A.** active

Reference: the antibiotic and cytotoxicity screens of Wong et al. (2023)
